# This is a sample that favours compounds with a hit; in the whole collection about 17% have one here.
# TDP1 inh = blocks human tyrosyl-DNA phosphodiesterase 1; Q9NUW8; recombinant TDP1, AlphaScreen DNA substrate cleavage; Potency, µM (doses to about 130 µM), inactives show top-dose activity change, negative = inhibition, usual class: inhibitors; 350,000 compounds, 0.28% hits; AID 485290; further: on the % scale 0 is the no-effect control and ±100 the full control effect; nearly all actives have a fitted effect of over 40% in size
#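 Tdp1 1 nM final; 15 min RT w/ cpd; substrate 15 nM, 5 min; beads 10 ug/ml, 10 min; AlphaScreen read. Neg ctrl: no enzyme.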
# ClpP mod = qHTS Assay for Activators of ClpP; 340,000 compounds, 1.9% hits; ATP-dependent Clp protease proteolytic subunit (Bacillus subtilis (strain 168)), P80244; AID 651965, 2013; purified B. subtilis ClpP, FRET peptide cleavage, 20 min; Potency, µM (series often up to 57.5 µM), for inactives: at the top dose activity change, negative = active; active means well fitted falling curve with a large enough effect; inconclusive means small, poorly fitted or top-dose-only effect; inactive means no such curve, though single readings can be large or run the other way; further: the source files actives as falling curves though it sought activators and does not explain the sign; nearly all actives have a fitted effect of over 65% in size
#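 Purified B. subtilis ClpP, 10 microg/mL final in Tris/HCl pH8 with KCl, BSA, glycerol and Tween-20, cleaved an Abz/nitrotyrosine-quenched decapeptide. Fluorescence (ex 320, em 430) was read at 0 and 20 min at room temperature. Delta was normalized to 5.8 microM ADEP and DMSO/no-enzyme controls.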
# DT40 TDP1 CPT = DT40-hTDP1 cell growth loss with CPT; 420,000 compounds, 12% hits; chicken DT40 Tdp1-/-;hTDP1 cells + 20 nM CPT, ATP luminescence, 48 h; Potency, µM (doses to about 46.2 µM), for the others: at the highest dose activity change, negative = growth inhibition, most hits filed as inhibitors; further: on the % scale 0 is the no-effect control and ±100 the full control effect; nearly all actives have a fitted effect of over 55% in size
#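 Chicken DT40 Tdp1-/- cells stably complemented with human TDP1 were seeded at 400 cells/well in medium containing 20 nM camptothecin, exposed to pin-transferred compounds, and grown at 37 °C for at least 48 hr. Viability was read as ATP luminescence.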
# DT40 TDP1 no CPT = qHTS for Inhibitors of human tyrosyl-DNA phosphodiesterase 1 (TDP1): qHTS in cells in absence of CPT | Potency, µM (doses to about 46.2 µM), for the others: at the top dose activity change, negative = growth inhibition, hits mostly inhibitors | DT40 Tdp1-/- hTDP1 cells, no CPT, ATP luminescence, 48 h | 420,000 compounds, 15% hits; further: on the % scale 0 is the no-effect control and ±100 the full control effect; nearly all actives have a fitted effect of over 55% in size
#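 DT40 Tdp1-/-;hTDP1 cells, no CPT (DMSO vehicle only), 400 cells/well; compounds pin-transferred; ≥48 hr, 37 °C; CellTiter-Glo 30 min RT dark, luminescence read.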
# An asterisk follows results filed as active; u = inconclusive; x = no result shown; ! = a repeat was not active; [ ] = remark or other dose. Unless noted, the call rests on the fitted dose curve; in most records, active means well fitted curve in the direction sought with a large enough effect; inconclusive means small, poorly fitted or top-dose-only effect, or another doubt; inactive means no such curve, though single readings can be large; an effect the other way counts as inactive or inconclusive. Potency means the concentration at half of the fitted maximal effect.
SMILES,TDP1 inh,ClpP mod,DT40 TDP1 CPT,DT40 TDP1 no CPT
Cc1ccc2c(Cl)cc(Cl)c(O)c2n1,13.4%,-1.1%,2.91µM*!,3.26µM*!
COc1cc2c(cc1/C=C/[N+](=O)[O-])OCO2,5.3%,-0.6%,5.8µM*,2.31µM*
COC(=O)C1=C(c2cc3ccccc3s2)C[C@@H]2CC[C@H]1N2C(=O)NCCCOC(C)C,x,2.1%,18.4µM*,18.4µM*
COc1ccc(C(c2nnnn2Cc2ccccc2)N2CCC(n3c(=O)[nH]c4ccccc43)CC2)cc1 (configuration not stated),x,1.0%,18.4µM*,16.4µM*
COC(C(=O)C(O)C(C)O)C1Cc2cc3cc(OC4CC(OC5CC(O)C(O)C(C)O5)C(O)C(C)O4)c(C)c(O)c3c(O)c2C(=O)C1OC1CC(OC2CC(OC3CC(C)(O)C(O)C(C)O3)C(O)C(C)O2)C(O)C(C)O1 (configuration not stated),x,-0.7%,0.159µM*,0.0282µM*
CCCCOCCOP(=O)(OCCOCCCC)OCCOCCCC,10.4%,x,x,x
CCc1cc(-c2cnnn2Cc2ccc3ccccc3c2)ccc1-c1cn(CC(C)C)nn1,x,0.6%,25.9µM*,20.6µM*
COC(=O)C1=C(c2ccccc2)C[C@@H]2CC[C@H]1N2C(=O)N1CCC(C)CC1,x,0.3%,u,14.6µM*
O=S(=O)(c1cc(Cl)cc(Cl)c1)N1Cc2cc(-c3cccc(F)c3)ccc2-n2nncc2C1,x,-1.5%,u,u
COC(=O)C1=C(c2cc3ccccc3s2)C[C@@H]2CC[C@H]1N2C(=O)NCc1ccccc1,x,-2.3%,u,u
Cc1cc(N2CCNCC2)nc2ccccc12,x,x,-8.5%,u
ClCC(Cl)Cl,2.0%,x,x,x
O=C(c1cc2cc(Cl)ccc2[nH]1)N1CCC2(CC1)OCCO2,3.0%,-16.4%,18.4µM*,u
CCn1cc(CN2CCCC(C(=O)c3sccc3C)C2)cn1 (configuration not stated),x,x,-10.8%,u
Cc1ccc(Cn2nc(C(=O)Nc3ccc(Br)cc3)cc2C)cc1,x,x,u,11.6µM*
CC[N+](CC)(CCCNC1=CC(=O)C(NCCC[N+](CC)(CC)Cc2ccccc2)=CC1=O)Cc1ccccc1,6.1%,x,-0.9%,-0.9%
COc1cc2c(ccc3c4cc(OC)c(OC)cc4c[n+](C)c23)cc1O,x,0.2%,1.3µM*,1.16µM*
COc1ccc(-c2ccc3c(c2)CN(C(=O)C(C)(C)C)Cc2cnnn2-3)cc1,x,4.1%,u,u
Cc1ncc(CN2CCCC(C(=O)c3cccc(OC(C)C)c3)C2)s1 (configuration not stated),2.5%,-0.4%,u,u
Cc1cc(N(CCCl)CCCl)ccc1C=NNC(=O)Cc1cc(=O)oc2cc(O)ccc12,x,28.2µM*,11.6µM*,u
COc1ccc(NC(=O)N2CCC3(CC2)OCCO3)cc1,1.2%,0.0%,u,-1.1%
OCCNc1c2c(nc3ccccc13)CCCC2,-1.9%,0.9%,-8.2%,-32.1%
C=Cc1ccc(Cn2c(C)c(CNCCc3cc(OC)ccc3OC)c(C(=O)O)c2C)cc1,7.6%,1.5%,u,13µM*
Cc1cccc(N(C)C(=S)Oc2ccc3c(c2)CCC3)c1,x,x,10.9%,u
COc1ccccc1Sc1ccccc1CC(C)N (configuration not stated),5.6%,1.0%,14.6µM*,18.4µM*
SMILES,TDP1 inh,ClpP mod,DT40 TDP1 CPT,DT40 TDP1 no CPT
O=C(c1ccc(Cl)cc1)C1CCCN(Cc2cccn2-c2cccnc2)C1 (configuration not stated),2.8%,x,u,13µM*
CC(C)(C)OO,2.0%,x,x,x
O=C1NCN(c2ccccc2)C12CCN(C(c1ccnc3ccccc13)c1nnnn1C1CCCCC1)CC2 (configuration not stated),x,-2.8%,u,u
CCN(CC)c1ccc(/C=N/c2sc3c(c2C#N)C2CCN3CC2)c(O)c1,2.3%,4.5%,18.4µM*,23.1µM*
CN1C(=O)/C(=C/C=C/c2ccco2)C(=O)NC1=S,x,0.5%,u,u
C/C(=C\c1ccc(N(C)C)cc1)[N+](=O)[O-],3.9%,0.2%,4.11µM*,4.11µM*
CCCCn1nnnc1C(c1ccnc2ccccc12)N1CCC2(CC1)C(=O)NCN2c1ccccc1 (configuration not stated),x,-4.4%,16.4µM*,u
COc1ccc(C(c2nnnn2-c2ccc(OC)cc2)N2CCC(n3c(=O)[nH]c4ccccc43)CC2)cc1 (configuration not stated),x,0.4%,18.4µM*,9.2µM*
Cc1ccc(Cn2cccc(C(=O)Nc3cc(C)on3)c2=O)cc1,5.2%,u,-23.6%,-5.4%
Cc1ccc(CN2CCCN(Cc3ccc(Cl)cc3)S2(=O)=O)cc1,x,x,11.6%,12.5%
Cc1ncc(CO)c2c1Oc1nc(-c3ccccc3Cl)nc(SCc3ccccc3F)c1C2,0.0%,0.2%,14.6µM*,14.6µM*
CC[C@H](C)[C@H](NC(=O)[C@@H](N)Cc1ccc(O)cc1)C(=O)NCC(=O)N[C@@H](CO)C(=O)N[C@@H](CCCN=C(N)N)C(N)=O,5.6%,x,x,x
CSc1ccccc1C(=O)C1CCCN(Cc2ccncc2)C1 (configuration not stated),6.1%,-0.7%,-21.2%,-14.2%
Cc1cc(C)cc(C(=O)OC2C[C@H]3CC[C@@H](C2)N3C)c1 (some centres not stated),10.3%[56.1 µM],x,23.7µM*,18.8µM*
CC(C)OC1CCCC(O)C1CC(=O)O (configuration not stated),5.5%,0.9%,7.4%,0.6%
COC(=O)C1=C(c2ccc(F)cc2F)C[C@@H]2CC[C@H]1N2C(=O)NCc1ccc(C(F)(F)F)cc1,-0.2%,3.4%,u,20.6µM*
COc1ccc(C=O)cc1OC,9.9%,x,x,x
C[C@@H]1CN(CCCn2c3ccccc3c3ccccc32)C[C@H](C)N1,5.8%,x,7.5µM*,8.41µM*
N#Cc1c(Cl)cccc1Cl,6.3%,x,-7.3%,-2.4%
COc1cc(/C=C/[N+](=O)[O-])ccc1OC(=O)c1cccnc1,x,0.8%,3.26µM*,2.31µM*
CC(=O)O[C@H]1[C@H]2O[C@]23[C@@H]2CC[C@]4(O)C[C@@H](O)CC[C@]4(C)C2CC[C@]3(C)[C@H]1c1ccc(=O)oc1 (some centres not stated),0.4%,-1.9%,6.51µM*,3.66µM*
O=C1c2ccccc2C(=O)N1SC1CCCCC1,3.9%,0.4%,3.66µM*,3.66µM*
CSCCC(c1nnnn1Cc1ccccc1)N1CCC(n2c(=O)[nH]c3ccccc32)CC1 (configuration not stated),x,1.5%,2.91µM*,1.84µM*
CCOc1cc2c(cc1OCC)-n1cccc1C(c1ccccc1OC)NC2 (configuration not stated),x,x,u,25.9µM*
